# G9a block: qHTS Assay for Inhibitors of Histone Lysine Methyltransferase G9a; Histone-lysine N-methyltransferase EHMT2 (Homo sapiens), Q96KQ7; G9a H3K9 monomethylation, AlphaScreen, 2 h; Potency, µM (series often up to 102 µM), usual class: inhibitors; 350,000 compounds, 8.8% hits; further: nearly all actives have a fitted effect of over 75% in size
# Target sequence (Q96KQ7 913-1193 limits assumed): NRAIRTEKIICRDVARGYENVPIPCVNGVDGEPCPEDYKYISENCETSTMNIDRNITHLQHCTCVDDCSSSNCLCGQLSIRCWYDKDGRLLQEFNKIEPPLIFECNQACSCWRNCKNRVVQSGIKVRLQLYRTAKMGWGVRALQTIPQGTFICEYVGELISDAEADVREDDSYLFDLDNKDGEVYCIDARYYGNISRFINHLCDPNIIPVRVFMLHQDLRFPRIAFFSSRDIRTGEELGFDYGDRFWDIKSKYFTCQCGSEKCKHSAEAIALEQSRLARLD
#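 Quantitative HTS format: methyltransferase activity on a biotin-tagged H3K9 peptide is measured by AlphaScreen, using a rabbit anti-monomethyl-H3K9 antibody with streptavidin donor and anti-IgG acceptor beads. Final levels are 20 nM enzyme, 500 nM peptide, 20 uM SAM; 2 h RT.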
# VDR inh: Inhibitors of the vitamin D receptor (VDR): qHTS | 400,000 compounds, 0.93% hits | Vitamin D3 receptor (Homo sapiens), P11473 | Potency, µM, hits mostly inhibitors | VDR-SRC2-3 peptide fluorescence polarization, 2 h
# Target sequence (P11473 whole entry, looked up): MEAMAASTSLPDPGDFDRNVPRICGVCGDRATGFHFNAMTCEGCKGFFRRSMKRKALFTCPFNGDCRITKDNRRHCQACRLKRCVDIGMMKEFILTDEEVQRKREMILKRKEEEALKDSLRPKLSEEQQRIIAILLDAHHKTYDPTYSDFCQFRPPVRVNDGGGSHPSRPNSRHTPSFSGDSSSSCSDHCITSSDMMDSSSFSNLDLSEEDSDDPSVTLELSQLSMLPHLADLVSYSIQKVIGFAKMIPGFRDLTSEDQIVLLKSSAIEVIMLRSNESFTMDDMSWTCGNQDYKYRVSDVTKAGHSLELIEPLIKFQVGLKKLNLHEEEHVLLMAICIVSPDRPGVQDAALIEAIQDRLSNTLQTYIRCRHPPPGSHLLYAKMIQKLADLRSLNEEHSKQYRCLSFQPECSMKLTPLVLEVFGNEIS
#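 FP read-out; VDR + SRC2-3 coactivator peptide; 23 nl compound by pintool; 2 h RT incubation; reagents held at 4 deg C, protected from light.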
# MmCpn inh: Inhibitors of TCP-1 ring complex (TRiC) of Methanococcus maripaludis (MmCpn): qHTS; AID 504842, 2011; purified Mm-Cpn ATPase, ADP Transcreener TR-FRET; 330,000 compounds, 0.031% hits; Potency, µM (top dose mostly 76.9 µM), most hits filed as inhibitors; Chaperonin Mm-Cpn (Methanococcus maripaludis); further: nearly all actives have a fitted effect of over 80% in size
#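 Purified archaeal chaperonin (25 nM final) was preincubated with compound for 10 min at 37°C, then ATP (10 uM final) was added for 30 min at 37°C in Tris pH 7.4/KCl/MgCl2/DTT buffer. ADP was quantified by HTRF Transcreener TR-FRET.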
# PLK1 PBD block: qHTS for Inhibitors of PLK1-PDB (polo-like kinase 1 - polo-box domain): Primary Screen. Serine/threonine-protein kinase PLK1 (Homo sapiens), P53350. Plk1 PBD binding of FITC phosphopeptide, fluorescence polarization. Potency, µM, most hits filed as inhibitors. 360,000 compounds, 2.8% hits; further: series mostly up to about 57 µM; nearly all actives have a fitted effect of over 65% in size
# CCT chaperon mod: High-Throughput Screening for Modulators of Cytosolic Chaperonin Activity; 360,000 compounds, 0.3% hits; activity change, % (test concentration not listed), hits read low; purified chaperonin ATPase assay, HTRF ADP detection, 30 min; in the data active means activity change below about -30%
#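 First, chaperonin was dispensed at 40 nM or 20 nM final depending on batch activity. Next, compounds were pinned at 76 uM and ATP added at 10 uM. After 30 min at 37 °C, ADP detection reagents ran 30 min at ambient temperature.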
# Sfp PPTase inh: qHTS Assay for Inhibitors of Bacillus subtilis Sfp phosphopantetheinyl transferase (PPTase). Potency, µM, hits mostly inhibitors. 4'-phosphopantetheinyl transferase ffp (Bacillus subtilis), Q9F4F7. Biochemical Sfp PPTase activity, qHTS. 310,000 compounds, 3.5% hits;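 further: the enzyme is Sfp with the accession as filed and its product quenches rhodamine fluorescence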
#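 Step 1, compound plus 15 nM Sfp-PPTase, 15 min, room temperature. Step 2, add rhodamine-CoA (5 uM) and BHQ-2-YbbR (12.5 uM). Step 3, read 525/598 nm fluorescence at 0 and 30 min.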
# Numbers stand for hits; – = inactive; ? = inconclusive; · = no result shown; [ ] = dose if it differs, or a comment. Only some compounds are listed: those with a hit (about 10% of all), similar ones and a draw of the others. Unless noted, the call rests on the fitted dose curve; in most records, active means well fitted curve in the direction sought with a large enough effect; inconclusive means small, poorly fitted or top-dose-only effect, or another doubt; inactive means no such curve, though single readings can be large; an effect the other way counts as inactive or inconclusive.
SMILES,G9a block,VDR inh,MmCpn inh,PLK1 PBD block,CCT chaperon mod,Sfp PPTase inh
COc1ccc(N2CCN(CCC(=O)c3ccc4ccccc4c3)CC2)cc1,10µM,71µM,–,6.7µM,–,–
COc1ccccc1CCNC(=O)c1ccc2c(c1)c(C)c(C)n2C,–,–,·,·,·,·
O=C(NC[C@H](O)c1ccccc1)c1ccccc1,·,–,·,·,·,–
COc1ccc(-c2nnc(SC(C(=O)c3c[nH]c4ccccc34)c3ccccc3)n2N)cc1OC (configuration not stated),8.91µM,–,–,–,–,–
O=C(CN1CCOCC1)N(c1ccccc1)c1ccc2ccccc2c1,50.1µM,–,–,–,–,–
O=C(Nc1ccc(N2CCN(C(=O)c3ccc(Cl)cc3)CC2)cc1)c1ccc2c(c1)OCCO2,79µM,–,–,–,–,–
O=C(NCc1ccco1)c1cnn2c1NC(c1ccc(Br)cc1)CC2C(F)(F)F (configuration not stated),50.1µM,?,–,2.99µM,–,–
O=C(NCc1ccco1)c1ccc2c(c1)N(Cc1ccccc1)C(=O)c1ccccc1S2(=O)=O,–,–,·,·,·,·
CC(=O)Nc1cccc(Oc2nc(C)cc(C)c2C#N)c1,–,?,–,23.8µM,–,–
Cc1ccc2cc(CN(CC3CCCO3)C(=O)NC3CCCCC3)c(=O)[nH]c2c1C (configuration not stated),–,–,–,–,–,–
COc1ccc(N2CCN(C(=O)c3csc4ccccc34)CC2)cc1,20µM,–,–,–,–,–
O=C(NCc1ccccc1)c1ccc(CNS(=O)(=O)c2ccc(Br)cc2)cc1,–,–,·,·,·,·
CCc1ccc(S(=O)(=O)c2nnn3c2nc(Nc2cccc(C)c2C)c2sccc23)cc1,–,–,·,·,·,·
O=C(CN(c1ccccc1)S(=O)(=O)c1ccccc1)N/N=C/c1ccco1,–,–,–,–,–,–
CCC(=O)c1ccccc1OCCCCn1cncn1,8.9µM,–,–,–,–,?
CCOC(=O)C(C)Sc1nc(-c2ccccn2)ncc1OC (configuration not stated),–,–,–,?,–,35.5µM
CCC1CCCCN1CC(C)(C)NS(=O)(=O)c1ccccc1 (configuration not stated),7.08µM,–,–,–,–,–
O=C(O)CNC(=O)CC1S/C(=N/N=C/c2ccccc2O)NC1=O (configuration not stated),–,?,–,24µM,–,–
COc1cccc2c1C(=O)c1c(O)c3c(c(O)c1C2=O)C[C@](O)(C(=O)CO)C[C@@H]3O[C@H]1C[C@H](N)[C@@H](O)[C@H](C)O1,?,–,·,·,·,–
N#Cc1c(NC(=O)CSc2nnnn2C2CCCCC2)sc2c1CCCC2,–,–,–,–,–,–
O=[N+]([O-])c1ccc(S(=O)(=O)c2ccccc2)nc1,40µM,40µM,–,5.3µM,–,50µM
Cc1ccc(S(=O)(=O)N2CCN(CCC#N)CC2)cc1,7.08µM,–,–,–,–,79.4µM
O=C(Nc1ccccc1C(=O)NCCN1CCOCC1)c1ccco1,50.1µM,–,–,–,–,–
CCCOc1ccc(CNC(=O)c2[nH]c3cc(OC)ccc3c2Sc2ccccc2)cc1,?,–,·,·,·,·
COc1ccc(NC(=O)CC2C(=O)N(c3ccc(C)cc3)C(=O)N2Cc2cccnc2)cc1 (configuration not stated),–,–,·,·,·,·
SMILES,G9a block,VDR inh,MmCpn inh,PLK1 PBD block,CCT chaperon mod,Sfp PPTase inh
O=[N+]([O-])c1cc2c(cc1/C=N/n1c(-c3ccccn3)n[nH]c1=S)OCO2,0.794µM,–,–,?,–,22.4µM
Nn1cnnc1N/N=C/c1ccc(F)cc1,45µM,–,–,–,–,56µM
O=C(COc1ccccc1)NC(Cc1c[nH]c2ccccc12)C(=O)O (configuration not stated),35.5µM,–,–,–,–,–
COc1ccc(S(=O)(=O)N(CC(=O)Nc2ccccc2Br)Cc2ccccc2)cc1,–,–,·,·,·,·
COc1cccc(C=C2SC(=S)NC2=O)c1,·,–,·,–,–,·
Cc1cccc(NC(=O)CN2C(=O)/C(=C3\SC(=S)N(CC4CCCO4)C3=O)c3ccccc32)c1 (configuration not stated),–,–,–,–,–,–
O=C(c1ccc(NS(=O)(=O)c2ccc(Cl)cc2)cc1)N1CCOCC1,–,–,–,–,–,–
COc1ccc(OCc2ccc(-c3nc(C#N)c(N4CCC(C)CC4)o3)o2)cc1,3.55µM,–,·,·,·,·
CC1(C)Cc2c(C#N)c(N3CCN(C(=O)c4ccccc4Cl)CC3)nc(-c3ccco3)c2CS1,·,–,–,?,–,–
O=C(C1=C(O)C(=O)N(Cc2ccco2)C1c1cccc(O)c1)c1ccco1 (configuration not stated),50.1µM,–,–,–,–,–
Cc1ccnc(SCC(=O)c2ccc(Br)cc2)c1C#N,50µM,–,?,–,–,–
O=C(NCCC1CCCCN1S(=O)(=O)c1ccccc1)C(=O)NCCN1CCOCC1 (configuration not stated),–[0.501 µM],–,–,–,–,·
O=C(CSc1nc2nc(-c3cccs3)cc(C(F)(F)F)c2c(=O)[nH]1)Nc1c(F)c(F)c(F)c(F)c1F,–,–,–,34µM,–,–
CC(Sc1nc(-c2ccccc2)cc(C(F)(F)F)n1)C(=O)Nc1sc2c(c1C#N)CCC2 (configuration not stated),39.8µM,–,–,23.8µM,–,–
CCn1c(SCc2nc3ccccc3[nH]2)nnc1-c1cccs1,–,–,–,–,–,–
CCC(=O)Nc1ccc(SC#N)cc1C,?,–,–,13µM,–,–
NC(=O)CC[C@@H](N)C(=O)O,–,–,·,·,·,–
Cc1ccc2ccc(C)[n+](CCCS(=O)(=O)[O-])c2c1,–,–,–,?,–,–
CCOc1ccc2c(c1)nc(SCC(=O)c1ccc(Br)s1)n2C,39.8µM,89.1µM,–,29.9µM,–,31.6µM
COc1ccc(NC(=O)/C=C\C(=O)N(c2ccc(C(C)C)cc2)C(C(=O)NCc2ccco2)c2ccc(C)cc2)cc1 (configuration not stated),?,–,·,·,·,·
Clc1ccccc1CNCC1CCC(CNCc2ccccc2Cl)CC1 (configuration not stated),·,–,·,·,·,–
C[C@@H](O)CNC(C)(C)CC(=O)N[C@@H]1CCc2ccccc2N(Cc2ccc(-c3ccccc3-c3nn[nH]n3)cc2)C1=O,–,–,·,·,·,–
NC(=S)NNc1ccc(Cl)c(Cl)c1,13µM,?,–,?,–,3.2µM
